# In all, about 340,000 compounds went through this assay and about 2,000 (0.59%) were called active. The full list was thinned out, with actives kept by preference. Unmarked numbers belong to inactive results. Cut-off read from the data, not from the text of the source: active = activation mostly above about 9.5% (no sharp cut-off); inactive = mostly below about 7.6%.
# Biological target: 5-hydroxytryptamine receptor 5A (Homo sapiens) (UniProt P47898)
# Assay: activation of human 5-HT5A receptor – cell-based, luminescence, full-deck HTS, counter-screen for OPRM1-OPRD1 heterodimer agonist project, primary screen (AID 504692);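 note: 0% = cells with vehicle only and 100% = reference agonist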
# Details: HTR5A agonist assay, at 9.3 µM, active compounds read high
# 5-hydroxytryptamine receptor 5A (Homo sapiens), sequence (P47898 whole entry, looked up): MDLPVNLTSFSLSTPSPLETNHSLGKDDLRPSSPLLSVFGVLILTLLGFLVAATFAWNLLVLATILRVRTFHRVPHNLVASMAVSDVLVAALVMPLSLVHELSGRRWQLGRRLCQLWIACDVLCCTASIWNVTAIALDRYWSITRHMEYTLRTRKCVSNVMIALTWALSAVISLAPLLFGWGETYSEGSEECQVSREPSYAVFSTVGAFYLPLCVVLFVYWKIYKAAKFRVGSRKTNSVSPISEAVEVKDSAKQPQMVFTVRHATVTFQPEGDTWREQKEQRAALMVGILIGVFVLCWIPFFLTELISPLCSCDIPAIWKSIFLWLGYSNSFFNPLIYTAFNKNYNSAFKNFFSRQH
row,Compound,activation
1,COc1ccc(N(C(=O)c2cccnc2)S(=O)(=O)c2ccc(OC)c(OC)c2)cc1,6.11%
2,O=C(C1CCC(=O)N(C2CC2)C1)N1CCN(c2ccc(Cl)cc2)CC1 (configuration not stated),0.66%
3,O=C(NC1CCCC1)c1cc(-c2ccccc2)on1,-5.2%
4,O=C(N/N=C\c1ccc(Br)cc1)c1ccc(Cn2cccn2)o1,0.84%
5,COc1ccc(/C=C(\C#N)c2c[nH]c3ccccc23)cc1,19.6% (active)
6,O=C(COC(=O)c1n[nH]c2ccccc12)Nc1ccccc1Br,-1.79%
7,COCCCn1c(-c2cccs2)nc2nc3ccccc3nc21,-0.51%
8,Cc1ccc(C(=O)N/C(=C/c2ccco2)C(=O)NCCc2c[nH]c3ccccc23)cc1C,20.3% (active)
9,Cc1ccc2sc(N(CCN(C)C)C(=O)/C=C/c3cccs3)nc2c1C,6.97%
10,Cc1csc2nc(COC(=O)c3cccc(N(C)C)c3)cc(=O)n12,-1.39%
11,O=C(COc1ccccc1Cl)Nn1cnnc1,0.57%
12,O=C(N[C@@H](Cc1ccccc1)C(=O)OCc1ccccc1)c1nc[nH]c1C(=O)NC1CCNCC1,-1.94%
13,O=C(C(Cl)Cl)N1CCN(c2ccccn2)CC1,-2.12%
14,CC(=O)N1CCN(S(=O)(=O)c2ccc(C)c([N+](=O)[O-])c2)C1C(C)C (configuration not stated),0.82%
15,O=C(NC1(C(F)(F)F)N=C2SCCN2C1=O)c1ccco1 (configuration not stated),3.99%
16,c1ccc(-n2nc3ccccc3n2)cc1,15.4% (active)
17,O=C(O[C@H]1[C@H](Cc2ccccc2)NS(=O)(=O)[C@H]2C[C@@H]3C=C[C@]12O3)c1ccc([N+](=O)[O-])cc1,-6.9%
18,CNc1nnc(-c2ccco2)s1,15.4% (active)
19,O=C(NCC(c1cccs1)N1CCOCC1)c1cc(-c2ccccn2)nc2ccccc12 (configuration not stated),1.25%
20,CN(Cc1cccnc1)C(=O)c1cc(COc2ccc3ncccc3c2)on1,11.7% (active)
21,O=C(c1noc2c1CCCC2)N1CCc2ccccc2C1,5.42%
22,CSc1ccc(S(=O)(=O)NCc2ccc(Cl)cc2)cc1,10.3% (active)
23,CCNC(=S)N1CCC(c2nc3cc(C)c(C)cc3[nH]2)CC1,0.03%

row,Compound,activation
1,O=C(NCc1ccccc1)c1ccc(S(=O)(=O)Nc2cccc(C(F)(F)F)c2)cc1,2.56%
2,COc1ccc(S(=O)(=O)N2CCC(C(=O)NCCC(=O)NCc3cccc(OC)c3)CC2)cc1,-0.19%
3,CN(CC(=O)Nc1ccc(F)cc1)CC(=O)Nc1ccc(Cl)c(S(=O)(=O)N2CCOCC2)c1,5.23%
4,O=C(COc1ccccc1F)Nc1nc(-c2ccccn2)cs1,-1.27%
5,CCOC(=O)CNC(=O)CSc1nnc(-c2cccc(OC)c2)n1CC,1.82%
6,COc1ccc(NC(=O)CN2C(=O)CSC2=O)cc1,-1%
7,O=C(COc1ccc(-n2cnnn2)cc1)Nc1ccccc1Cl,5.09%
8,Cc1ccc(S(=O)(=O)N2CCN(C(=O)COC(=O)/C=C/c3cccc(Cl)c3)CC2)c(C)c1,8.67%
9,O=C(OC12CC3CC(CC(C3)C1)C2)c1ccc(NCc2cc(O)ccc2O)cc1,21.4% (active)
10,CC1CCN(S(=O)(=O)c2ccc3c(ccn3CC(=O)O)c2)CC1,9.91% (active)
11,Cc1nn(CC(=O)Nc2ccc3c(c2)OCO3)c(C)c1[N+](=O)[O-],6.4%
12,Cc1ccc2nc(-c3ccc(NC(=O)c4cccnc4)cc3)oc2c1,1.12%
13,Cc1ccc2nc(-c3ccncc3)cc(C(=O)Nc3ccc4c(c3)OCCO4)c2c1,12.6% (active)
14,CN(CC(=O)NCc1ccc(Cl)cc1)S(=O)(=O)c1cccs1,1.02%
15,CC1CCCCN1CCCNc1ccc(C(CC(N)=O)NC(=O)c2ccccc2)cc1[N+](=O)[O-] (configuration not stated),-1.92%
16,COc1ccc(CCn2ccc(O)c(Cc3ccc(Cl)cc3Cl)c2=O)cc1OC,-0.18%
17,O=c1/c(=C/c2ccc(CNS(=O)(=O)c3ccccc3)o2)sc2n1CCN=2,-6.78%
18,CCc1cc2c(NC(Cc3ccccc3)C(=O)O)ncnc2s1 (configuration not stated),-3.53%
19,O=C(COc1ccc(Cl)cc1[N+](=O)[O-])N1CCCCC1,-1.55%
20,CCOC(=O)c1c(NC(=O)CSc2cn(CC)c3ccccc23)sc2c1CCC2,-4.94%
21,COCCCN1C(=O)c2ccc(C(=O)Nc3ccc(OC)cc3OC)cc2C1=O,-0.44%
22,COc1ccccc1CNC(=O)C1CCCN(S(=O)(=O)c2cccc3cccnc23)C1 (configuration not stated),-3.07%
23,CC1C(=O)N(Cc2ccccc2)c2ccccc2N1C(=O)c1ccccc1 (configuration not stated),0.41%

row,Compound,activation
1,CN(C)CCCNC(=S)N1CCC(c2nc3ccccc3[nH]2)CC1,11.5% (active)
2,CC(=O)Nc1ccc(S(=O)(=O)NC(C)C(=O)OCC(=O)NC2CCCC2)cc1 (configuration not stated),3.96%
3,NC(=O)C1(N2CCCCC2)CCN(C2CC(=O)N(Cc3ccc(N4CCCC4=O)cc3)C2=O)CC1 (configuration not stated),1.47%
4,CCC(C)NC(=O)CCCc1ccccc1 (configuration not stated),14.8% (active)
5,CCC(=O)Nc1ccc(C(=O)Nc2cc(C)on2)cc1,6.16%
6,Nc1ccc2nn(-c3ccc(Cl)cc3)nc2c1,3.34%
7,COc1ccc(/C=N/NC(=O)c2ccncc2)cc1CN1CCCc2ccccc21,1.74%
8,Cc1ccc(NS(=O)(=O)c2cccs2)cc1S(=O)(=O)N1CCCCCC1,0.15%
9,O=C(c1cccnc1)N(c1cc2sc(=O)oc2c2ccccc12)S(=O)(=O)c1ccccc1,16.1% (active)
10,CCN1CCN(C(=O)C2CCN(S(=O)(=O)c3cc(Cl)ccc3Cl)CC2)CC1,1.91%
11,CCOc1cc(N2CCOCC2)c(OCC)cc1NC(=O)c1cc(C)nc2ccccc12,14.2% (active)
12,O=C(CSc1nncs1)NC1CCCc2ccccc21 (configuration not stated),-2.59%
13,CCN(CC)C(=O)c1nc[nH]c1C(=O)N(C)Cc1ccccc1,-1.14%
14,O=S(=O)(NN=C1CCCCCCC1)c1ccc(Br)cc1,9.89% (active)
15,NC(=O)N1CCCC1C(=O)Nc1ccc(Cl)c(Cl)c1 (configuration not stated),1.66%
16,CN(Cc1ccccc1F)C(=O)C(Cc1ccccc1)NC(=O)c1ccccc1 (configuration not stated),-1.74%
17,COc1ccc(-c2cc(=O)oc3cc(OCC(=O)N(C)C4CCS(=O)(=O)C4)ccc23)cc1 (configuration not stated),3.71%
18,COc1ccc(COC(=O)NC(C(=O)O)c2ccccc2)cc1 (configuration not stated),-0.04%
19,O=C(Nc1ccncc1)c1cc(-c2ccccn2)nc2ccc(Br)cc12,-4.88%
20,Cc1c(C(=O)OCC(=O)N2CCCC2=O)oc2ccccc12,17.4% (active)
21,O=C(CNCc1ccco1)Nc1cc(S(=O)(=O)N2CCOCC2)ccc1N1CCCC1,16.7% (active)
22,COc1ccc(C/C(N)=N/OC(=O)c2ccco2)cc1OC,1.65%
23,CCOc1cc(N2CCOCC2)c(OCC)cc1NC(=O)C1=NN(c2cccc(C)c2)C(=O)CC1,11.3%

row,Compound,activation
1,Cc1ccc(C(=O)N2CC(=O)Nc3ccccc32)o1,-6.07%
2,Cc1cccc(CCNS(=O)(=O)c2ccc3c(c2)NC(=O)CO3)c1,-0.45%
3,Cc1cc(OCCN2CCCC2)ccc1C(C)C,8.01%
4,CC(C)(C)c1ccc(C(=O)N2CCC(C(=O)N3CCCCC3)CC2)cc1,5.42%
5,O=C(NC(Cc1c[nH]c2ccccc12)C(=O)O)/C(=C/c1ccco1)NC(=O)c1ccccc1 (configuration not stated),0.55%
6,CC(=O)Nc1ccc(S(=O)(=O)N2CCn3cccc3C2C)cc1 (configuration not stated),-2.82%
7,CC1(C)C2CCC1(CS(=O)(=O)NCCc1c[nH]c3ccccc13)C(=O)C2 (configuration not stated),41.5% (active)
8,C=C(C)CSc1nnc(-c2ccc(C)cc2)n1N,-0.48%
9,O=C(O)c1ccc2c(=O)n3c(nc2c1)/C(=C/c1ccc(OC(F)F)cc1OC(F)F)CC3,-1.8%
10,COC(=O)c1ccc(NCc2cc(O)ccc2O)cc1,6.1%
11,CCSc1nnc(-c2cc3c(s2)-c2ccccc2CC3)o1,-1.94%
12,COC(=O)c1c(CCl)noc1C(=O)NC(C)C,2.61%
13,CC[C@]12c3[nH]c4cc(CCC(=O)N(C)C)ccc4c3CCN1C(=O)[C@@H](CC(=O)NCCCn1ccnc1)C[C@@H]2C(=O)N1CCN(C(=O)C2CC2)CC1,2.93%
14,COc1cc2c(-c3ccc4c(c3)OCO4)c(-c3ccsc3)oc(=O)c2cc1OC,15.3% (active)
15,COC(=O)COc1ccc2c(c1C)O/C(=C\c1ccco1)C2=O,-6.31%
16,CCC1(C)NC(=O)N(CC(=O)N2CCN(c3cccc(Cl)c3)CC2)C1=O (configuration not stated),0.94%
17,CC(=O)NCCC(=O)Nc1cc(S(=O)(=O)N2CCOCC2)ccc1N1CCOCC1,-0.71%
18,COc1cc(OC)cc(C(=O)Nc2ccc(-c3nc4ccccc4o3)c(O)c2)c1,13.9% (active)
19,C/C(=N\NC(=O)CNc1cccc2ccccc12)c1ccc(Br)s1,46.5% (active)
20,CC(C)Oc1ccc(C(=O)NCC(=O)Nc2ccc3c(c2)CCC3)cc1,-1.62%
21,NC(N)=NCCCc1cn(CC(=O)N2CCNCC2)nn1,12.4% (active)
22,Cc1ccc(C(=O)Nc2ccc3c(c2)OCCO3)cc1S(=O)(=O)N1CCOCC1,0.67%
23,Cc1cccc(NC(=O)CN2CCCN(S(=O)(=O)c3ccc(Br)s3)CC2)c1,0.97%

row,Compound,activation
1,O=C(CN1C(=O)C2C3C=CC(C3)C2C1=O)NCCc1ccccc1Cl (configuration not stated),-1.28%
2,CCN(CC)CCNC(=O)CCCCCn1c(=O)[nH]c2cc(C(=O)OC)ccc2c1=O,1.57%
3,CC(C)(C)C(=O)NC(NC(=S)Nc1ccc(S(N)(=O)=O)cc1)C(Cl)(Cl)Cl (configuration not stated),3.71%
4,CC1(C)Cc2cccc(OCC(=O)NCc3ccccc3)c2O1,0.71%
5,CCOC(=O)C1CCCN(S(=O)(=O)c2ccc(-n3cnnn3)c(C)c2)C1 (configuration not stated),1.69%
6,COc1cccc(OCC(O)CNC(=O)c2oc3c(C)c(C)ccc3c2C)c1 (configuration not stated),0.14%
7,CCCOc1ccc(C(=O)C(CCC(CNCC)C(=O)c2ccc(OCCC)cc2)CNCC)cc1 (configuration not stated),19.9% (active)
8,CCOc1ccc(CN2CCN(Cc3ccc(C)o3)CC2CCO)cc1 (configuration not stated),-1.69%
9,CCc1ccc(OCC(=O)OC(C)C(=O)NC2CC2)cc1 (configuration not stated),1.16%
10,Cc1c(-c2ccccc2)n[nH]c1C(=O)N=Nc1c(O)[nH]c2ccccc12,12.7% (active)
11,COc1ccc(C)cc1S(=O)(=O)NCCc1ccccc1,1.84%
12,O=S(=O)(c1ccc(Sc2nnc3ccccn23)nc1)N1CCOCC1,2.94%
13,CCCOc1ccc(/C=N/NC(=O)C2CC2)c(OCCC)c1,4.85%
14,COc1cc(OC)c(-n2cc(-c3ccc(Cl)cc3)[nH]c2=O)cc1Cl,5.5%
15,NNC(=O)c1ccc(COCC(F)(F)C(F)F)cc1,8.26%
16,NC(=O)c1ccc(N2CCOCC2)nc1,5.3%
17,COc1ccccc1NS(=O)(=O)c1ccc(C(=O)N2CCN(c3ccccc3O)CC2)cc1,-0.27%
18,O=C(Nc1ccc2oc(-c3ccccc3F)nc2c1)c1ccco1,0.88%
19,O=C(Cn1nnc(-c2ccccc2)n1)N/N=C/c1ccc(-c2ccc(Cl)cc2)o1,1.41%
20,Cc1ccc(CN2C(=O)N/C(=C/c3cc(C)n(-c4ccccn4)c3C)C2=O)cc1,1.53%

# — PubChem BioAssay AID504692 (The Scripps Research Institute Molecular Screening Center, 2011)
